This note sets out measurements from PubChem BioAssay AID1347426 (Functional Genomics Laboratory (NCATS/FGL), 2020).

Among all 31,000 sequences or so, about 1,400 (4.5%) were called active. This excerpt belongs to a sample that is enriched for actives. Unmarked numbers belong to inactive results.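 The calls were made as follows: active = median seed-adjusted z-score above 1 or below -1; inactive = the rest.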

The assay can be described thus: Novel Modifiers of Survival Motor Neuron (SMN) Protein: Gene Identification via Genome-wide siRNA Screen. The conditions noted are these: HEK293T SMN2-luciferase reporter, siRNA knockdown, 72 h; actives lie on both sides. An excerpt: Spinal muscular atrophy (SMA) is the most common neuromuscular autosomal recessive disorder and one of the leading genetic causes of infant death. SMA results from mutations inducing loss of function or deletion in the survival of motor neuron-1 gene (SMN1), leading to deficiency of the survival motor neuron (SMN) protein. Although a second nearly identical gene, SMN2, is retained in humans, its expression primarily produces an aberrantly spliced isoform that is largely unstable and quickly degraded. We performed a genome-wide RNAi screen using a cell-based reporter assay to identify genes and pathways that modulate SMN protein stability. The screen identified over 200 genes that led to the greatest increase or decrease in luciferase expression.
Using HEK293T cells stably expressing a luciferase reporter that combines the promoter and splicing based cassettes in tandem with the major portion of the native SMN2 cDNA with luciferase, we performed a genome-wide RNAi screen to identify modulators of SMN protein levels. Luciferase is expressed when full-length SMN protein is generated with luminescence signal proportional to SMN protein levels. Our luciferase-based reporter assay was used to screen Ambion Silencer Select Human Druggable Genome siRNA library (10418 genes, 3 unique siRNAs per gene) using lipid-based reverse transfection.
Briefly, 1 pmol of each siRNA was spotted to a well of a 384-well plate (Corning, Corning, NY) and 20 microL of serum-free DMEM containing […] of Lipofectamine RNAiMax (Life Technologies, Carlsbad, CA) was then added to each well. Transfected cells were maintained at 37 degrees C in 5% CO2 for 72 hours, 20 microL of ONE-Glo Reagent (Promega) was added to wells for luciferase quantification. Raw luminescence reads were normalized to Ambion(R) Silencer(R) Negative Control #2 siRNA, then log10 transformed. A robust statistical measure of median absolute deviation (MAD) to standardize siRNA activities from each screen. Common Seed Analysis was used to help prioritize clean hits as opposed to those appearing to arise from seed based off-target effects. Candidate modulators were defined as the genes having a MAD score greater than 1.0 or less than -1.0.
Turning to GCCGUGACAUGAUAGGCAUTT against DDX41, the median seed-adjusted z-score is -0.611.

On to GCAGGAUGAUCUCAAGUAUTT against MOBKL2B, for which the median seed-adjusted z-score is -0.613.

As to CCGUUGUUGUAAGAAGAAATT against MICA, the median seed-adjusted z-score was -0.0635.

In the case of GGCAGAUAACUGAACGAGATT against HECW2, the median seed-adjusted z-score is 0.38.

For GGUGGAACUUUUAAUCAAATT against GABPB2, the median seed-adjusted z-score is 0.441.

With GCACUUAUGCUGAUGAAGATT against ZNF398, the median seed-adjusted z-score was 0.119.

As to CCAUCAAUGCGGCUCAUGUTT against TUFM, the median seed-adjusted z-score was 1.07 (active).

On to GAAAGAAAUCAACUGAUGATT against FBP1, for which the median seed-adjusted z-score is -0.221.

With GGGCUGCACCAAAGCCUAUTT against KLF14, the median seed-adjusted z-score was 0.0241.

As for ACACCUGCCUGGUAGAGAATT against FGFR4, the median seed-adjusted z-score was 0.0825.

For the sequence GGAAAUAGGUCUAGUACUATT against PRPF4B, the median seed-adjusted z-score was -2.29 (active).

CUACUGGACUGAUCAAGCUTT against CTCFL: the median seed-adjusted z-score was -0.362.

On to CUCCACUGCUUUUCCAAGATT against DBX2, for which the median seed-adjusted z-score is 0.244.

In the case of AGAAAUUGGUGUUCAGAAUTT against GTF2F2, the median seed-adjusted z-score was -1.14 (active).

CAGCCUUACUCAAUUUGUATT against EFS: the median seed-adjusted z-score is -0.299.

For the sequence GACUUGUGAUACAAGCGUATT against RAD23B, the median seed-adjusted z-score is 0.639.

Consider GUGAUGUCAUUAGGCAGAATT against CRIP3, for which the median seed-adjusted z-score is 1.7 (active).

Regarding GUACCGAGAGAAUAACAAATT against SYP, the median seed-adjusted z-score is -0.0289.

CCCAGAUCAUAUACUCCUATT against LYPLAL1: the median seed-adjusted z-score was -0.425.

Regarding CCACAUCAACAGUGCCUUUTT against ACOT11, the median seed-adjusted z-score is 0.636.

On to AGACGACGGCGAUGAGGAATT against RALY, for which the median seed-adjusted z-score was 0.

As for AGAUGGAAGCGAAAACUGATT against NFATC1, the median seed-adjusted z-score was 0.00712.

Consider AAAUCGAUCAGAUCAACAATT against CDC2L1, for which the median seed-adjusted z-score was -1.14 (active).

As to CAUUAACCAGUGAACGCAATT against AADAT, the median seed-adjusted z-score was 0.0891.

As to CUAUUGUAAAAGUAUGGAATT against ARL6IP2, the median seed-adjusted z-score was 0.274.

For GCCCAGUUGCUUAACGAAUTT against ACVR2A, the median seed-adjusted z-score was -0.22.

In the case of GGGCUUUGAUAGGAAUGCATT against UBE2K, the median seed-adjusted z-score is 0.497.

Turning to AGCCCUUGACCUUAUCUAATT against CSTB, the median seed-adjusted z-score was 1.08 (active).

As for UCACUGUCCCAGACACCAATT against EPO, the median seed-adjusted z-score is 0.148.

Consider GGUUGUCAUUAACAACAGUTT against DLST, for which the median seed-adjusted z-score was 1.16 (active).

CCUUCAGUCUUAACUCCAATT against ZKSCAN1: the median seed-adjusted z-score is 0.229.

In the case of CAUUGGAAUUCUUUCAAUATT against APTX, the median seed-adjusted z-score is -0.131.

On to AGGAGUCCCUAAUGCUACATT against TRIM74, for which the median seed-adjusted z-score was 0.0932.

Turning to GGUUAUCGACGACAGCAGATT against AGAP3, the median seed-adjusted z-score is 0.554.

As to CCACUACCCUGAGAACUUUTT against TOP3B, the median seed-adjusted z-score is -1.11 (active).

Turning to GGAACAGCACAGAACAGCATT against ARID5A, the median seed-adjusted z-score is 0.0642.

GAGCUGUAUUUCUAUGUCATT against PLXNA3: the median seed-adjusted z-score is 0.255.

Take GGAAUGGUUUAAAAUAGAATT against NUDT3: the median seed-adjusted z-score was 0.674.

In the case of GCUAUUUGCUGGCUACAAATT against POLR2J3, the median seed-adjusted z-score was -5.42 (active).

As to GCACAAAUCUCAAUAUUCATT against GPSM3, the median seed-adjusted z-score is -0.641.

Turning to GGUCUACCGGAUUAUCACATT against BRD2, the median seed-adjusted z-score was -0.242.

As for CCUUUAUGCCUGAUCCUCATT against SULT1C3, the median seed-adjusted z-score is -0.731.

Turning to GAAGGACUCUGCAUAUGAUTT against SLC2A14, the median seed-adjusted z-score was -1.09 (active).

Regarding UGAGAAUUGUGGAUCCGGATT against CSTF2, the median seed-adjusted z-score is 0.586.

GCUCAAGGCAUUCUACAAATT against SLC25A1: the median seed-adjusted z-score was 0.252.

GCAGAUCCAUCAACUACGATT against UBR4: the median seed-adjusted z-score was 0.602.

As for GCAACUCAAAGGUGAUAAATT against CCNK, the median seed-adjusted z-score was -0.717.

As for GAAUUCAGCAUGACCGAUATT against GABPA, the median seed-adjusted z-score was 1.43 (active).

As to GGUAAGGCCUUAUAAUGUATT against KHK, the median seed-adjusted z-score is 0.

Consider ACAUGGUUAUUCCCAGUGATT against AKR1CL2, for which the median seed-adjusted z-score is -0.949.

For CCGUCUACGUGACCAUUGATT against ABCC1, the median seed-adjusted z-score was 0.

UCAUCGAACUGAAUACCAATT against STARD3: the median seed-adjusted z-score was -0.314.

For the sequence GGAACACUAUGAUGAGUUUTT against U2AF1, the median seed-adjusted z-score was 2.08 (active).

In the case of CAUCUUGAAGUCUUAUUAATT against MYOCD, the median seed-adjusted z-score is -0.121.

With CCAGAAAACUUGCGAAACATT against RFX4, the median seed-adjusted z-score was -0.0226.

For CAAAGGAUGUCAUUCGUAATT against CKAP5, the median seed-adjusted z-score is -1.87 (active).

On to GAACGAGUGAGAGAAUAUATT against TTC9C, for which the median seed-adjusted z-score was -0.571.

Take CAUCUUUCCUAAAGAGUUUTT against POLR2D: the median seed-adjusted z-score is -3.79 (active).

For the sequence GCAUCAACAGUAAUGAGAATT against KRT39, the median seed-adjusted z-score was 0.161.

Consider GGAAUGCACCCAGAUCAAATT against TFAP2D, for which the median seed-adjusted z-score is 0.

Turning to GGAACACGCUGACAGGACATT against FZR1, the median seed-adjusted z-score was 0.729.

Take AGUACGAUCUUGACUUCAATT against ENO3: the median seed-adjusted z-score was -0.142.

In the case of GUUUGAUGGUGAUAAGAAATT against PGD, the median seed-adjusted z-score was -1.55 (active).

For CCCAGAAGAUUACCUUUGATT against NARG1L, the median seed-adjusted z-score was 0.0121.

CAAAUGGGACUGUCAAUUATT against REPS2: the median seed-adjusted z-score was 0.454.

For CAUCAUGACAUGUAUGAUUTT against PAFAH1B3, the median seed-adjusted z-score was -0.381.

For the sequence GAAUUAUGCUACUCGAGAATT against EIF3A, the median seed-adjusted z-score is -0.689.

Regarding CCAUAGAAUUCAAAAUCCUTT against BCL2L14, the median seed-adjusted z-score is -0.859.

Consider CCAGAGUCCUGUUCGAUUUTT against USP30, for which the median seed-adjusted z-score was -0.646.

For the sequence GCAUCAUCCAGAGACUGCATT against CCL19, the median seed-adjusted z-score is 0.0364.

As for GCAUGACGACUGAACUGAUTT against MDH1B, the median seed-adjusted z-score was -1.13 (active).

As to CUCUUGUACCAGUUCCUGATT against SLC25A35, the median seed-adjusted z-score is -0.762.

Turning to CGCUACCUGUCCCUGUAUATT against GPR6, the median seed-adjusted z-score is 0.

As for ACACCUCACUCAUCCUCUUTT against GNAZ, the median seed-adjusted z-score was -0.604.

On to GCGAGAGUCUGCAUAGGUATT against GRIN2D, for which the median seed-adjusted z-score was -0.135.

In the case of CCAGGUCCCUAAUCAUGGATT against NOXA1, the median seed-adjusted z-score is -0.441.

With GGACAAGGGAUUAAUAGUATT against ARID1A, the median seed-adjusted z-score is -1.14 (active).

As to CGAGGACAUUGAUAACGAATT against CCNB2, the median seed-adjusted z-score was 0.0328.

Turning to AAAGAAUGCGUGCUUUUAATT against RABGGTA, the median seed-adjusted z-score was -0.0601.

In the case of CCGCAGAUCCUGUAGACUATT against PARD3B, the median seed-adjusted z-score is 0.306.

GCAUUCGAAUUAUAGAACATT against SLC16A14: the median seed-adjusted z-score is 0.464.

Consider CACUAGAAAUAACAAUGGATT against TMPRSS11D, for which the median seed-adjusted z-score is -0.0643.

On to GGACAUUCUAGAGAAAGAATT against SUPT5H, for which the median seed-adjusted z-score was -4.02 (active).

In the case of GUUACUCACAUUUUCUUUATT against AKR7A3, the median seed-adjusted z-score is 0.455.

In the case of GCCCUAAACCUGCCGGAAATT against EVX1, the median seed-adjusted z-score was 1 (active).

On to CAUCAGUCAUAAUGCCUAUTT against MAP1D, for which the median seed-adjusted z-score is 0.155.

As to GAUUGCAGCCAAUCCCUUUTT against TBX6, the median seed-adjusted z-score is 0.144.

With GGAAAUCUGAAGACGAUAATT against CCAR1, the median seed-adjusted z-score was -1.18 (active).

Consider GAGCAGUACAGAACAGGAATT against HAAO, for which the median seed-adjusted z-score is 0.214.

As for AGAUAAGGAUGAAUUGAUATT against KLRB1, the median seed-adjusted z-score was -0.44.

As for CAUUCGCAAAGGAUCGUGATT against PAPSS2, the median seed-adjusted z-score is -0.201.

On to UCAUCAAUGCUACUGGUUATT against TM7SF2, for which the median seed-adjusted z-score is -0.674.

Regarding GGAUGGGCAUGUUGAGAGATT against NUDT9, the median seed-adjusted z-score was 0.277.

For the sequence GUUCCGAAGUGGUCUCAUUTT against MINPP1, the median seed-adjusted z-score is -0.0107.

For CAAAGUCCAUGGAGUCUUUTT against RASA4, the median seed-adjusted z-score is -1.11 (active).

GUGCAUGUAUGAAGCCGAATT against NDUFB10: the median seed-adjusted z-score is -0.39.

Turning to CCGUAUAUCUGGUGGUUAUTT against PLOD2, the median seed-adjusted z-score is -0.281.

GGAGAUCGUUCUGCACAGATT against PAEP: the median seed-adjusted z-score is -0.0632.

CAUCAUCAGUUUUUCGAUUTT against AHCTF1: the median seed-adjusted z-score was -0.501.

Take CGAUGCCUGUUAUAAAUUATT against RCAN3: the median seed-adjusted z-score was 0.544.

For GAGCAGCUCUUAAGCAACATT against SAPS1, the median seed-adjusted z-score is 1.16 (active).

As for GGGCGAUUCCUGUCUAAGATT against PUM1, the median seed-adjusted z-score was 0.109.

Regarding GGAUGUAGCUGUCAACUGUTT against HSD17B10, the median seed-adjusted z-score is -0.355.

GCCAGAGUCCUGAUGCACATT against GPR31: the median seed-adjusted z-score was -0.0381.

Consider GGACUUUGACAAGAACAGUTT against CYP1A2, for which the median seed-adjusted z-score is 0.

Take GCAUUGAGAUGUUCCACAATT against TUFM: the median seed-adjusted z-score is 1.07 (active).

As to GGACCACAAGGGAAUACAATT against KHDRBS1, the median seed-adjusted z-score was 0.0916.

As to GGACGAUGUCUACAGCCUATT against SIN3B, the median seed-adjusted z-score was 0.509.

CCACUUACCCUCAAAGAAATT against SLC4A5: the median seed-adjusted z-score is 1.3 (active).
